# Inconclusive results are not listed. Active and inactive are the calls of the source. Rule for the calls, unless noted: active = hit-call score of the fitted dose curve at least 0.9, where 1 is the maximum; inactive = score below 0.9.
# Legend:
# [1] = BSK_LPS_PGE2: BioMAP Diversity Plus: LPS Assay for Prostaglandin E2 (PGE2) Biomarker Activity (AID 2283082); settings: primary human HUVEC with PBMC; actives raise or lower the signal;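 for AC50: secreted prostaglandin E2 measured by ELISA in LPS-stimulated co-culture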
# Method in brief: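 ELISA read-out of PGE2 from human umbilical vein endothelial cells co-cultured with peripheral blood mononuclear cells under LPS, 24 h post-dose. Gain or loss of signal scored relative to DMSO baseline.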
# [2] = read-out: Macrophage colony-stimulating factor (MCSF), CSF1 (gene 1435); assay: BSK_LPS_MCSF: BioMAP Diversity Plus: LPS Assay for Macrophage colony-stimulating factor (MCSF) Biomarker Activity (AID 2283083); settings: primary human HUVEC with PBMC; actives raise or lower the signal
# Method in brief: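 ELISA readout of M-CSF after 24 h compound exposure in a human endothelial/PBMC co-culture. Activity, in either direction, is fitted relative to DMSO vehicle.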
# [3] = read-out: Tissue Factor, F3 (gene 2152); assay: BSK_LPS_TissueFactor: BioMAP Diversity Plus: LPS Assay for Tissue Factor Biomarker Activity (AID 2283084); settings: primary human HUVEC with PBMC; actives raise or lower the signal
# Method in brief: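 ELISA signal for cell-surface Tissue Factor (CD142) was read 24 h after compound dosing of an LPS-stimulated human endothelial–PBMC primary co-culture. Gain or loss of signal was scored relative to DMSO.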
# [4] = read-out: Tumor necrosis factor (Homo sapiens) (UniProt P01375); assay: BSK_LPS_TNFa: BioMAP Diversity Plus: LPS Assay for Tumour Necrosis Factor alpha (TNFa) Biomarker Activity (AID 2283085); settings: primary human HUVEC with PBMC; actives raise or lower the signal;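 for AC50: TNFa protein level quantified by ELISA in the co-culture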
# Method in brief: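 HUVEC/PBMC co-culture, LPS-stimulated; 24 h post-dose; TNFa by ELISA; gain or loss of signal fitted bidirectionally vs DMSO baseline.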
# [5] = read-out: Vascular cell adhesion molecule 1 (VCAM1), VCAM1 (gene 7412); assay: BSK_LPS_VCAM1: BioMAP Diversity Plus: LPS Assay for Vascular cell adhesion molecule 1 (VCAM1) Biomarker Activity (AID 2283086); settings: primary human HUVEC with PBMC; actives raise or lower the signal
# Method in brief: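 ELISA read-out of VCAM-1 at 24 h post-dosing in an LPS-driven HUVEC/PBMC primary human co-culture; gain or loss of signal fitted bidirectionally against DMSO baseline. Cytotoxicity tracked in parallel cultures by SRB total-protein staining.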
# CD38, CD38 (gene 952) = assay: BSK_SAg_CD38: BioMAP Diversity Plus: SAg Assay for CD38 Biomarker Activity (AID 2283087); settings: primary human HUVEC with PBMC; actives raise or lower the signal
# Method in brief: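 Measures CD38 on a human endothelial/PBMC co-culture driven by SEB and TSST-1, 24 h after compound exposure, using ELISA with fluorescence detection; DMSO defines baseline for bidirectional curve fitting.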
# CD40, CD40 (gene 958) = assay: BSK_SAg_CD40: BioMAP Diversity Plus: SAg Assay for CD40 Biomarker Activity (AID 2283088); settings: primary human HUVEC with PBMC; actives raise or lower the signal
# Method in brief: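 Compounds were dosed onto a human primary endothelial–PBMC co-culture, and after 24 h CD40 was quantified by ELISA using a fluorescence signal. Activity in either direction was fitted relative to DMSO.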
# CD69, CD69 (gene 969) = assay: BSK_SAg_CD69: BioMAP Diversity Plus: SAg Assay for CD69 Biomarker Activity (AID 2283089); settings: primary human HUVEC with PBMC; actives raise or lower the signal;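 for AC50: cell surface CD69 protein quantified by ELISA with fluorescence detection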
# Method in brief: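 Values derive from bidirectional fitting relative to DMSO vehicle. Cells: umbilical vein endothelium plus peripheral blood mononuclear cells, treated 24 h before fluorescent ELISA for CD69.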
# [6] = read-out: Monocyte Chemoattractant Protein-1 (MCP1), CCL2 (gene 6347); assay: BSK_SAg_MCP1: BioMAP Diversity Plus: SAg Assay for Monocyte Chemoattractant Protein-1 (MCP1) Biomarker Activity (AID 2283090); settings: primary human HUVEC with PBMC; actives raise or lower the signal
# Method in brief: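 Values derive from bidirectional fitting of ELISA-measured MCP1 against DMSO controls. Readings were taken 24 h after dosing human vascular endothelial cells co-cultured with peripheral blood mononuclear cells under superantigen stimulation.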
# [7] = read-out: E-selectin (Homo sapiens) (UniProt P16581); assay: BSK_SAg_Eselectin: BioMAP Diversity Plus: SAg Assay for Eselectin Biomarker Activity (AID 2283091); settings: primary human HUVEC with PBMC; actives raise or lower the signal
# Method in brief: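 Co-culture: HUVEC + PBMC. Dose compound; 24 h. ELISA for E-selectin. Bidirectional fit vs DMSO.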
# [8] = read-out: Monokine induced gamma interferon (MIG), CXCL9 (gene 4283); assay: BSK_SAg_MIG: BioMAP Diversity Plus: SAg Assay for Monokine induced gamma interferon (MIG) Biomarker Activity (AID 2283092); settings: primary human HUVEC with PBMC; actives raise or lower the signal
# Method in brief: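 Values reflect bidirectional fitting of ELISA-measured MIG against DMSO vehicle, taken 24 h after dosing of a co-culture of human umbilical vein endothelial cells and peripheral blood mononuclear cells.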
# [9] = BSK_SAg_PBMCCytotoxicity: PBMC Cytotoxicity Assessment in the BioMAP Diversity Plus: SAg Assay (AID 2283093); settings: primary human HUVEC with PBMC;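 note: fitted both ways against DMSO so a hit may be loss or gain of signal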;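 for AC50: PBMC superantigen activated with SEB plus TSST-1 one hour after compound addition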
# Method in brief: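 PBMC viability by Alamar Blue reduction, fluorescence read at 546/580 nm after 6 h dye exposure. Cells were dosed 1 h before SEB plus TSST-1 activation (20 ng/mL final each), then held 90 h; endothelial/PBMC human co-culture.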
# [10] = read-out: Interleukin-8 (IL8), CXCL8 (gene 3576); assay: BSK_SAg_IL8: BioMAP Diversity Plus: SAg Assay for Interleukin-8 (IL8) Biomarker Activity (AID 2283094); settings: primary human HUVEC with PBMC; actives raise or lower the signal
# Method in brief: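 HUVEC/PBMC co-culture, 24 h post-dose; IL-8 by ELISA. Gain or loss of signal fitted bidirectionally vs DMSO baseline.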
# [11] = BSK_SAg_Proliferation: Cell Proliferation Assessment in the BioMAP Diversity Plus: SAg Assay (AID 2283095); settings: primary human HUVEC with PBMC;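 note: relative cell number as total protein by SRB absorbance in sub-confluent culture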
# Method in brief: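 HUVEC/PBMC co-culture, 96-well. TCA-fixed (10%), 0.1% SRB stain, A560 at 96 h. Protein content used as viability readout; bidirectional fitting vs DMSO control.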
# [12] = BSK_SAg_SRB: Viability Assessment in the BioMAP Diversity Plus: SAg Assay (AID 2283096); settings: primary human HUVEC with PBMC;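 note: cells read one day after compound addition; hits may be either gain or loss of signal compared with DMSO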
# Method in brief: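 Compounds were added to a human vascular co-culture of umbilical vein endothelium and PBMC. After 24 h, parallel cultures were fixed with 10% TCA, stained with 0.1% sulforhodamine B and read at 560 nm. Gain or loss of signal was fitted relative to DMSO.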
# [13] = read-out: Monocyte Chemoattractant Protein-1 (MCP1), CCL2 (gene 6347); assay: BSK_LPS_MCP1: BioMAP Diversity Plus: LPS Assay for Monocyte Chemoattractant Protein-1 (MCP1) Biomarker Activity (AID 2283081); settings: primary human HUVEC with PBMC; actives raise or lower the signal;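 for AC50: secreted MCP-1 protein quantified by ELISA in culture supernatant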
# Method in brief: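 Human endothelial–PBMC co-cultures were dosed with chemical, then LPS-driven MCP-1 levels were quantified by ELISA at 24 h. Activity in either direction was fitted versus DMSO negative control.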
# [14] = target: human CYP2C9, CYP2C9 (gene 1559) (UniProt P11712); assay: NVS_ADME_hCYP2C9: NovaScreen (NVS) CYP450-related Enzyme Activity (ADME) Assay for human CYP2C9 (AID 2283108; active = hit-call score of the fitted dose curve at least 0.9, where 1 is the maximum)
# Sequence of human CYP2C9, CYP2C9 (gene 1559) (P11712 whole entry, looked up): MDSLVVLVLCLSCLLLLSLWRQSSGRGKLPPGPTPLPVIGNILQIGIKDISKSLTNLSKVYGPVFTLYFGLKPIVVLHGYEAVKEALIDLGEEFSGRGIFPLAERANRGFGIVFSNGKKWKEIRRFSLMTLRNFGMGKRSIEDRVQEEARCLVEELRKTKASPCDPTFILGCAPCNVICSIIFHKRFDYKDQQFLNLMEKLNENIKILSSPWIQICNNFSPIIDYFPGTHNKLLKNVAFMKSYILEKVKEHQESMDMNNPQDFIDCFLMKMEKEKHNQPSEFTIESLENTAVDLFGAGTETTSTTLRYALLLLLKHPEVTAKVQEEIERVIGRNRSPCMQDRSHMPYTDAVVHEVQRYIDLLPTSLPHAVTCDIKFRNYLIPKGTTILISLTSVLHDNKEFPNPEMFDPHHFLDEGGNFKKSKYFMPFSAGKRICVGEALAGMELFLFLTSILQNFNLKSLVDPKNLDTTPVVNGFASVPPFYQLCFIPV
# Method in brief: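 Recombinant human CYP2C9 expressed in SF9 cells, fluorogenic substrate, fluorescence read 0.75 h after dosing. Chemicals first run in duplicate at 10 uM, with actives followed in concentration series; loss of signal versus acetonitrile baseline.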
# [15] = target: human CYP2B6, CYP2B6 (gene 1555) (UniProt P20813); assay: NVS_ADME_hCYP2B6: NovaScreen (NVS) CYP450-related Enzyme Activity (ADME) Assay for human CYP2B6 (AID 2283101; active = hit-call score of the fitted dose curve at least 0.9, where 1 is the maximum)
# Sequence of human CYP2B6, CYP2B6 (gene 1555) (P20813 whole entry, looked up): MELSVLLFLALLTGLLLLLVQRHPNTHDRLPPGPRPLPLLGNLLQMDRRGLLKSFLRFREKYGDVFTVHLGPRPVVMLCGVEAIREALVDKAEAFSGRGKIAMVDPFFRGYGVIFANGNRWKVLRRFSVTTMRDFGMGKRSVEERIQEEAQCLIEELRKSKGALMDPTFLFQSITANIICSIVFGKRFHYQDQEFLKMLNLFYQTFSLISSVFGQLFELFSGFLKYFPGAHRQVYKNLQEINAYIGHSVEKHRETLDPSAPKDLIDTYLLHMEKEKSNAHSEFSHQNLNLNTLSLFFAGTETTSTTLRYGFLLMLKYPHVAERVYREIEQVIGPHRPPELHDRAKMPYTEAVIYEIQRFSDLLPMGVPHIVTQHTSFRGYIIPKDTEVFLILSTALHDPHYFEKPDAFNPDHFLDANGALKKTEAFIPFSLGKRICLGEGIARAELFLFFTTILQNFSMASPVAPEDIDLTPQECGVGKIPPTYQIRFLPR
# Method in brief: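 Compounds were first screened in duplicate at 10 uM against recombinant enzyme, with the fluorescent product measured after 1 hour. Active compounds were retested over a concentration series. Loss of fluorescence versus acetonitrile control was scored as reduced enzyme activity.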
# [16] = target: human CYP2D6, CYP2D6 (gene 1565) (UniProt P10635); assay: NVS_ADME_hCYP2D6: NovaScreen (NVS) CYP450-related Enzyme Activity (ADME) Assay for human CYP2D6 (AID 2283107; active = hit-call score of the fitted dose curve at least 0.9, where 1 is the maximum)
# Sequence of human CYP2D6, CYP2D6 (gene 1565) (P10635 whole entry, looked up): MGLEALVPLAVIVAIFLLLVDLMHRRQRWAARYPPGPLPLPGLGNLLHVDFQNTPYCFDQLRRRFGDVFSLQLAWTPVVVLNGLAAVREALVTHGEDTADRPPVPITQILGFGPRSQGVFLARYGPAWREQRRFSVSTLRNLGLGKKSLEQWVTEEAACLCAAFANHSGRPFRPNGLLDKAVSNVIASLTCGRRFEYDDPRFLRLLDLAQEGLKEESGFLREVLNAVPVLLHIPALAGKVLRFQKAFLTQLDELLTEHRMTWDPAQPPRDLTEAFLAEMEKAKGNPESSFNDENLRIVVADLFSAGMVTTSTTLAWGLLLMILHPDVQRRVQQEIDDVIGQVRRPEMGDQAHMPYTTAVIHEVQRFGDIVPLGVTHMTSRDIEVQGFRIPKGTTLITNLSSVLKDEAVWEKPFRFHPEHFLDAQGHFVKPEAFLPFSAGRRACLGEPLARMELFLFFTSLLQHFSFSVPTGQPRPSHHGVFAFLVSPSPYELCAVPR
# Method in brief: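 Insect-cell recombinant enzyme + fluorogenic substrate, cell-free; 1 h incubation; fluorescence intensity readout. Acetonitrile = neg. ctrl/baseline. Single-point 10 uM, duplicate; follow-up concentration series.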
# Sequence of Tumor necrosis factor (Homo sapiens) (P01375 whole entry, looked up): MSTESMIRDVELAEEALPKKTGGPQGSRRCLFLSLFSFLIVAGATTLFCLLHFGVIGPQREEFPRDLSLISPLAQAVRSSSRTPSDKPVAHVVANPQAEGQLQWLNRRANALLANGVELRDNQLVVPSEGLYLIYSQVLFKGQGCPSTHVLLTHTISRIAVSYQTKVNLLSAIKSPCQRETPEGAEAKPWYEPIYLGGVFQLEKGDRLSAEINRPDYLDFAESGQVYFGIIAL
# Sequence of E-selectin (Homo sapiens) (P16581 whole entry, looked up): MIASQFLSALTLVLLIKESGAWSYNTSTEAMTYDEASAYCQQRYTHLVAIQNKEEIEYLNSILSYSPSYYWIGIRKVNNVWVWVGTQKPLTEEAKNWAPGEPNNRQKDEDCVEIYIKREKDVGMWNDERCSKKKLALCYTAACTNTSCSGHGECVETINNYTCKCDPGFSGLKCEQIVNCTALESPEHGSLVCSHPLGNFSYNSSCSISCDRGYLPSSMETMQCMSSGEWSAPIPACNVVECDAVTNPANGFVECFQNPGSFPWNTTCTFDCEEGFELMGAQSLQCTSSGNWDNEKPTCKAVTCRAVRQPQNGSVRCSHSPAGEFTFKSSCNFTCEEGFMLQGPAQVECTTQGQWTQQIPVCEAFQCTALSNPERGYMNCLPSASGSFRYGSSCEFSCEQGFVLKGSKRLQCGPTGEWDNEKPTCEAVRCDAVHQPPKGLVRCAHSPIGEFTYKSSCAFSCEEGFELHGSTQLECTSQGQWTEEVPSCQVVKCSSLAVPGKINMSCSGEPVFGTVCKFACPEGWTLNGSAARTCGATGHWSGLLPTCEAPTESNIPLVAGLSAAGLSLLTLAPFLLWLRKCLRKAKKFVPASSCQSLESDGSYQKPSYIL
compound,measurement,setting,value
C[C@]12C=CC3=C4CCC(=O)C=C4CC[C@H]3[C@@H]1CC[C@@H]2O,AC50,[1],7.31 µM (active)
same,AC50,[2],9.08 µM (active)
same,outcome,[3],inactive
same,outcome,[4],inactive
same,AC50,[5],10.3 µM (active)
same,AC50,"CD38, CD38 (gene 952)",4.63 µM (active)
same,AC50,"CD40, CD40 (gene 958)",9.73 µM (active)
same,outcome,"CD69, CD69 (gene 969)",inactive
same,outcome,[6],inactive
same,outcome,[7],inactive
same,outcome,[8],inactive
same,outcome,[9],inactive
same,outcome,[10],inactive
same,outcome,[11],inactive
same,AC50,[12],7.24 µM (active)
Oc1ccc2ccc3cccc4ccc1c2c34,AC50,[13],29.7 µM (active)
same,AC50,[1],4.03 µM (active)
same,AC50,[2],30.4 µM (active)
same,AC50,[3],34.4 µM (active)
same,AC50,[4],33 µM (active)
same,AC50,[5],35.3 µM (active)
same,AC50,"CD40, CD40 (gene 958)",23.3 µM (active)
same,AC50,"CD69, CD69 (gene 969)",31.9 µM (active)
same,AC50,[6],29.5 µM (active)
same,AC50,[7],30.7 µM (active)
same,AC50,[8],36.7 µM (active)
same,AC50,[9],8.38 µM (active)
same,AC50,[10],36.1 µM (active)
same,AC50,[11],6.09 µM (active)
same,AC50,[12],30.4 µM (active)
same,AC50,[14],2.53 µM (active)
Nc1ccc(Oc2ccc(N)cc2)cc1,outcome,[13],inactive
same,AC50,[1],12.7 µM (active)
same,outcome,[2],inactive
same,outcome,[3],inactive
same,outcome,[4],inactive
same,outcome,[5],inactive
same,outcome,"CD40, CD40 (gene 958)",inactive
same,outcome,"CD69, CD69 (gene 969)",inactive
same,outcome,[6],inactive
same,outcome,[7],inactive
same,outcome,[8],inactive
same,outcome,[9],inactive
same,outcome,[10],inactive
same,outcome,[11],inactive
same,outcome,[12],inactive
same,AC50,[15],2.57 µM (active)
same,outcome,[16],inactive
O=C(O)C1C2CCC(O2)C1C(=O)O (stereo not given),outcome,[1],inactive
same,outcome,[2],inactive
same,outcome,[3],inactive
same,AC50,[4],6.16 µM (active)
same,outcome,[5],inactive
same,outcome,"CD38, CD38 (gene 952)",inactive
same,outcome,"CD40, CD40 (gene 958)",inactive
same,outcome,"CD69, CD69 (gene 969)",inactive
same,outcome,[6],inactive
same,outcome,[7],inactive
same,outcome,[8],inactive
same,outcome,[9],inactive
same,outcome,[10],inactive
same,AC50,[11],18.6 µM (active)
same,AC50,[12],25.6 µM (active)
O=[N+]([O-])C(Br)(CO)CO,outcome,[1],inactive
same,AC50,[2],28.9 µM (active)
same,AC50,[3],28.4 µM (active)
same,AC50,[4],31.7 µM (active)
same,AC50,[5],30.1 µM (active)
same,AC50,"CD38, CD38 (gene 952)",31.3 µM (active)
same,AC50,"CD40, CD40 (gene 958)",28.1 µM (active)
same,AC50,"CD69, CD69 (gene 969)",28.5 µM (active)
same,AC50,[6],31.1 µM (active)
same,AC50,[7],24.7 µM (active)
same,AC50,[8],39.1 µM (active)
same,AC50,[9],22.5 µM (active)
same,AC50,[10],27.6 µM (active)
same,AC50,[11],8.35 µM (active)
same,AC50,[12],30.6 µM (active)
same,outcome,[16],inactive
same,AC50,[14],3.26 µM (active)
c1ccc(N=Nc2ccccc2)cc1,outcome,[1],inactive
same,outcome,[2],inactive
same,outcome,[3],inactive
same,outcome,[4],inactive
same,outcome,[5],inactive
same,outcome,"CD38, CD38 (gene 952)",inactive
same,outcome,"CD40, CD40 (gene 958)",inactive
same,outcome,"CD69, CD69 (gene 969)",inactive
same,outcome,[6],inactive
same,outcome,[7],inactive
same,outcome,[8],inactive
same,outcome,[9],inactive
same,outcome,[10],inactive
same,outcome,[11],inactive
same,outcome,[12],inactive
CCC12COCN1COC2,outcome,[13],inactive
same,outcome,[1],inactive
same,outcome,[2],inactive
same,outcome,[3],inactive
same,outcome,[4],inactive
same,outcome,[5],inactive
same,outcome,"CD40, CD40 (gene 958)",inactive
same,outcome,"CD69, CD69 (gene 969)",inactive
same,outcome,[6],inactive
same,outcome,[7],inactive
same,outcome,[9],inactive
same,outcome,[10],inactive
same,outcome,[11],inactive
same,outcome,[12],inactive
same,AC50,[14],3.73 µM (active)

# From PubChem BioAssay (EPA / NIEHS)
